Screening results (PubChem)
BRCA1 expr up – increases BRCA1 expression | Potency, µM (top dose mostly 46.1 µM), without a hit: top-dose activation, usual class: activators | MCF7-BRCA1-FFLuc reporter, luminescence, 48 h; response scale: scaled: vehicle 0%, 10 µM genistein 100% | 380,000 tested, 1.1% active; further: potency means the concentration at half of the fitted maximal effect; nearly all actives have a fitted effect of over 80% in size
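Luminescence from a BRCA1-driven firefly luciferase in MCF7 cells was read after 48 h compound exposure at 37 C. Data normalized against DMSO and a 10microM genistein activation control, then curve-fitted across the titration.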
Nrf2 ARE act – activates Nrf2 signaling; AREc32 ARE-luciferase reporter (MCF7-derived line), luminescence, 24 h; Potency, µM (titrated, usually from 46.1 µM), inactives show at the top dose activation, hits mostly activators; 410,000 tested, 0.31% active; AID 624171; further: potency means the concentration at half of the fitted maximal effect; % of control where 0% means no effect; nearly all actives have a fitted effect of over 65% in size
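For detection, Steady-Glo was added and plates sat 30 min at RT; before that, AREc32_Fluc cells grown overnight in OPTI-MEM/5% FBS had been treated with 23 nL compound for 24 hr at 37 deg C.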
IL2 activator – IL-2 activation; 360,000 tested, 0.065% active; activation, % (series mostly up to about 46 µM); IL-2 activation reporter assay, cell-based qHTS; stimulated with anti-CD3/CD4/CD28 beads; in transgenic mouse T cells; in the data active means activation above about 50%; inconclusive means mostly about 30% to 49%; further: 0% is about no effect
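Unstimulated transgenic mouse T cells, 750 per well, received compound and, after 60 minutes, anti-CD3/anti-CD4 bead plus anti-CD28 stimulation. EGFP and DsRed were quantified after 18 hours.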
ELG1 repair inh – blocks ELG1-dependent DNA repair in HEK293T cells; HEK293T ELG1-luciferase reporter, luminescence, 16 h; DNA damage induced by 5-fluorouridine; Potency, µM (series often up to 46.1 µM), for the others: at the top dose activity change, negative = inhibition, hits mostly inhibitors; 330,000 tested, 2.3% active; AID 504467; further: potency means the concentration at half of the fitted maximal effect; on the % scale 0 is the no-effect control and ±100 the full control effect; nearly all actives have a fitted effect of over 55% in size
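Quantitative HTS, concentration-response format. 2,000 cells/well co-treated with 5-fluorouridine and compound, 16 hr in 5% CO2 at 37 °C; ONE-Glo luminescence read after 30 min.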
* marks the source's active call; other numbers are inactive results; ? = inconclusive; / = no result shown. Rows were chosen to be rich in hits. Some 3.1% of all compounds tested hit in one or more screens of this group. Unless noted, the call rests on the fitted dose curve; in most records, active means well fitted curve in the direction sought with a large enough effect; inconclusive means small, poorly fitted or top-dose-only effect, or another doubt; inactive means no such curve, though single readings can be large; an effect the other way counts as inactive or inconclusive.

SMILES | BRCA1 expr up | Nrf2 ARE act | IL2 activator | ELG1 repair inh
CC(=O)Nc1cccc(NC(=O)c2c(-c3ccccc3)c(-c3ccccc3)nn(C)c2=O)c1 | / | 0% | / | /
c1csc(-c2cc(N3CCCCC3)c3ccccc3n2)c1 | -39% | 0% | 0 | -21%
COc1cc(-c2nc(Cn3nnc(C(=O)Nc4cccc(Cl)c4)c3C)c(C)o2)cc(OC)c1OC | -3% | -1% | / | /
COC(=O)c1sc(-c2cccs2)cc1N | 13µM* | 8.9µM* | 0 | ?
O=[N+]([O-])c1ccc(COn2nnc3ccccc32)cc1 | 20% | 1% | -1 | ?
C/C(=N\Nc1ccc([N+](=O)[O-])cc1)c1ccc(-n2nncc2C)cc1 | -48% | 1% | -2 | 7.3µM*
COc1ccc(C(=O)NCCN2C(=O)S/C(=C\c3cccnc3)C2=O)c(OC)c1OC | -19% | 3% | -1 | ?
O=C(Nc1ccccc1Br)c1ccc(OC(=S)N2CCOCC2)cc1 | 7.9µM* | 2% | -1 | -30%
CC[C@@H]1C=C(C)C[C@H](C)C[C@H](OC)[C@H]2O[C@@](O)(C(=O)C(=O)N3CCCC[C@H]3C(=O)O[C@H](/C(C)=C/[C@@H]3CC[C@@H](O)[C@H](OC)C3)[C@H](C)[C@@H](O)CC1=O)[C@H](C)C[C@@H]2OC | / | / | / | 8.2µM*
CCOc1ccc(CCNC(=O)c2cc(-c3ccccc3)c(N3CCOCC3)s2)cc1 | -37% | 0% | -1 | /
N#Cc1nc(-c2ccc(OCc3ccc(Cl)cc3)cc2)oc1N1CCCC1 | -17% | / | / | /
COc1ccc(-c2coc3cc(OC(C)=O)c(OC)cc3c2=O)cc1 | 10µM* | 5% | 1 | ?
COc1ccc(Cl)cc1NC(=O)N1CCC(CN2CCc3ccccc3C2)CC1 | / | 3% | / | /
COc1cc(C2C(C#N)=C(N)Oc3c2ccc2ccccc32)ccc1OCC(=O)Nc1ccc(C)cc1 (centres undefined) | -74% | 0% | -1 | ?
Clc1ccccc1-c1nn2c(-c3ccncc3)nnc2s1 | 33% | 0% | 1 | 10µM*
COc1ccccc1N1C(=O)S/C(=C\c2cc(C)n(C)c2C)C1=O | 5.6µM* | 0% | 0 | ?
O=[N+]([O-])c1ccccc1/C=N/Nc1nccnc1Cl | 30% | 6.3µM* | 1 | ?
COC(=O)CNC(=O)C1CCN(C(=O)OCc2ccccc2)CC1 | 96% | 0% | 0 | 8%
CCSc1nnc(NC(=O)c2cc3c(s2)CCCC3)s1 | 7.9µM* | 0% | -1 | ?
CCCCNC(=O)CSc1nc2ccc(Nc3nc(N4CCOCC4)nc(N4CCOCC4)n3)cc2s1 | -37% | 2% | -1 | 5.8µM*
COC(=O)[C@]12CCCCC=C1N(CCc1ccc(OC)c(OC)c1)C(=O)[C@H](CC(=O)NCC1CCCCC1)C2 | / | / | 0 | /
Cc1ccc(S(=O)(=O)N[C@@H](Cc2ccccc2)C(=O)CCl)cc1 | -41% | 6% | -1 | 16µM*
CCN(c1ccccc1)c1ncnc2c1cnn2-c1ccccc1 | 5µM* | 5% | -2 | ?
O=C(Nc1ccc(Cl)cn1)c1ccc(COc2ccccc2Br)o1 | 11µM* | 6% | -2 | ?
O=CN/N=C/c1c(O)ccc2ccccc12 | -86% | 0% | 1 | 21µM*
SMILES | BRCA1 expr up | Nrf2 ARE act | IL2 activator | ELG1 repair inh
CCOC(=O)c1c(NC(=S)N2CCOCC2)sc2c1CCN(C(=O)OCC)C2 | -83% | 4% | 0 | 23µM*
COc1cc(/C=N/Nc2ncc(C(F)(F)F)cc2Cl)cc(OC)c1OC | -17% | 0% | 0 | ?
O=C(Cn1cnc2ccccc21)N/N=C/C(Br)=C/c1ccccc1 | -6% | 7.1µM* | -3 | 16%
Cc1nc(SCc2nc3ccccc3[nH]2)c2oc3cc(Br)ccc3c2n1 | -43% | 10% | -2 | 18µM*
CCOC(=O)CSc1nc2c(c(=O)[nH]c(=O)n2C)n1CCc1ccccc1 | 0% | 0% | 0 | -2%
CCc1c(C)nc2ncnn2c1N1CCC(C(=O)Nc2ccc(C)cc2)CC1 | -60% | 3% | -3 | ?
CCc1nnc2sc(-c3ccc(NC(=O)c4ccc5c(c4)OCCO5)cc3)nn12 | -14% | 1% | 0 | 5.8µM*
CC(C)Cn1c(N)c(C(=O)COC(=O)c2ccc(Cl)cc2)c(=O)n(C)c1=O | -12% | 4% | -4 | 18µM*
CN(C)c1ccc(/C=C/C(=O)c2ccccc2O)cc1 | 3.2µM* | 0% | -4 | ?
C=CCn1c(SCC(=O)NCC2CCCO2)nc2c([nH]c3ccccc32)c1=O (centres undefined) | -41% | 2% | -3 | 4.1µM*
